The source of these data is PubChem BioAssay AID2330 (Broad Institute, 2010).

Among all 37,000 compounds or so, about 2,800 (7.6%) were called active. About 1% were inconclusive and are not listed. Cut-off read from the data, not from the text of the source: active = inhibition above about 80%; inconclusive = no clear call, values can overlap the other calls; inactive = below that. The list comes from a sample in which actives are over-represented; it also holds similar structures and randomly drawn compounds.

What is called inhibition is the drop in the measured response relative to a control, in per cent.

The nature of the experiment: NOMO-1 AML cell viability reduction, primary screen, STK33 inhibitor project, CellTiter-Glo luminescence (AID 2330). To be noted: NOMO-1 AML viability, 72 h, active compounds read high, concentration not given here. On the technique in general: Cellular ATP, detected with luciferase, serves as a proxy for viable cell number.
Consider `O=C(Nc1ccc(OCc2ccccc2)cc1)OCC1CN(Cc2ccccc2)CCO1` (configuration not stated), for which the inhibition was 113% (active).

With `C[C@H]1CN([C@@H](C)CO)C(=O)c2cccc(NS(=O)(=O)c3ccc(Cl)cc3)c2O[C@@H]1CN(C)Cc1ccc(Oc2ccccc2)cc1`, the inhibition is 44.7% (inactive).

In the case of `CC1CCCCC1NC(=O)CSc1nnc(N)s1` (configuration not stated), the inhibition is 13.1% (inactive).

Regarding `C[C@H](CO)N1C[C@H](C)[C@H](CN(C)S(=O)(=O)c2ccccc2)Oc2c(NC(=O)CCCCCC(=O)Nc3ccccc3N)cccc2C1=O`, the inhibition is 68.1% (inactive).

With `C[C@@H]1CN([C@@H](C)CO)C(=O)c2cccc(NC(=O)CCCCCC(=O)Nc3ccccc3N)c2O[C@@H]1CN(C)CC1CCCCC1`, the inhibition was 125% (active).

Regarding `COc1ccc(S(=O)(=O)Nc2ccc3c(c2)CC(=O)N([C@H](C)CO)C[C@@H](C)[C@@H](CN(C)C(=O)Nc2cccc4ccccc24)O3)cc1`, the inhibition was -1.33% (inactive).

For the molecule `C[C@H](CO)N1C[C@H](C)[C@H](CN(C)Cc2ccncc2)Oc2ccc(NC(=O)Cc3cn(C)c4ccccc34)cc2CC1=O`, the inhibition was 6.89% (inactive).

For `CCN1CCN(S(=O)(=O)c2cc(OCC(N)=O)c(C)cc2Cl)CC1`, the inhibition is 12.8% (inactive).

On to `COc1ccc(CN(C)C[C@H]2Oc3c(NS(=O)(=O)c4ccc(Cl)cc4)cccc3C(=O)N([C@H](C)CO)C[C@@H]2C)cc1`, for which the inhibition is -1.33% (inactive).

On to `CCCc1nc2c(C)cc(-c3nc4ccccc4n3C)cc2n1Cc1ccc(-c2ccccc2C(=O)O)cc1`, for which the inhibition is 0.908% (inactive).

For the molecule `COc1ccc(-c2nnc(SCC(=O)Nc3cccc(SC)c3)n2C)cc1`, the inhibition is -20% (inactive).

With `C[C@H](CO)N1C[C@H](C)[C@H](CN(C)S(=O)(=O)c2cccs2)Oc2ccc(NS(=O)(=O)c3ccc(Cl)cc3)cc2CC1=O`, the inhibition is 12.4% (inactive).

Consider `COc1ccc(NC(=O)CSc2nnc(-c3ccc(Br)cc3)n2C)cc1`, for which the inhibition is 16.2% (inactive).

On to `CC(C)NC(=O)N(C)C[C@H]1Oc2c(NS(=O)(=O)c3cccs3)cccc2C(=O)N([C@H](C)CO)C[C@H]1C`, for which the inhibition was -11.8% (inactive).

As for `CCN(CC)C(=O)c1ccc(O)c(OC)c1`, the inhibition was -13.3% (inactive).

For `Cc1ccc(S(=O)(=O)Nc2ccc3c(c2)CC(=O)N([C@H](C)CO)C[C@@H](C)[C@H](CN(C)Cc2ccc(C(F)(F)F)cc2)O3)cc1`, the inhibition was 108% (active).

Turning to `C[C@@H]1CN([C@H](C)CO)C(=O)c2cccc(NS(=O)(=O)c3ccc(F)cc3)c2O[C@@H]1CN(C)C(=O)Nc1ccc(C(F)(F)F)cc1`, the inhibition was 101% (active).

Regarding `Oc1c(Cl)cc(Cl)c(Cl)c1Cc1c(O)c(Cl)cc(Cl)c1Cl`, the inhibition is 107% (active).

Consider `C[C@@H]1CN([C@H](C)CO)C(=O)Cc2cc(NC(=O)NC3CCCCC3)ccc2O[C@H]1CN(C)Cc1ccc(Cl)c(Cl)c1`, for which the inhibition is 20.7% (inactive).

As to `COc1ccc(Cl)cc1NC(=O)CSc1nnc(-c2ccc(Cl)c(Cl)c2)n1C`, the inhibition was 17.7% (inactive).

Consider `CC[N+]1=C(C)C(C)(C)c2cc(-c3ccccc3)ccc21`, for which the inhibition is 123% (active).

Consider `C[C@H](CO)N1C[C@H](C)[C@H](CN(C)Cc2ccc3c(c2)OCO3)Oc2c(NS(=O)(=O)c3ccccc3)cccc2C1=O`, for which the inhibition was -8.2% (inactive).

Consider `CC(=O)Nc1ccc(S(=O)(=O)N2CCCC2C(=O)O)cc1` (configuration not stated), for which the inhibition is 27.5% (inactive).

Consider `NC(=O)CSc1oc(-c2cccs2)nc1S(=O)(=O)c1ccccc1`, for which the inhibition was 11.4% (inactive).

Take `C[C@@H]1CN([C@@H](C)CO)C(=O)c2cc(NC(=O)Nc3cccc4ccccc34)ccc2O[C@@H]1CN(C)C(=O)Nc1cccc2ccccc12`: the inhibition was 76.6% (inactive).

Consider `C[C@@H]1CN([C@H](C)CO)C(=O)c2cccc(NC(=O)Nc3cccc4ccccc34)c2O[C@@H]1CN(C)Cc1ccccc1`, for which the inhibition is 47.5% (inactive).

For the molecule `C[C@H](CO)N1C[C@H](C)[C@H](CN(C)Cc2ccc(Oc3ccccc3)cc2)Oc2c(NC(=O)CCCCCC(=O)Nc3ccccc3N)cccc2C1=O`, the inhibition was 139% (active).

Take `C[C@@H]1CN([C@@H](C)CO)C(=O)c2cc(NC(=O)Nc3ccc4c(c3)OCO4)ccc2O[C@@H]1CN(C)Cc1ccc(Oc2ccccc2)cc1`: the inhibition was 66% (inactive).

Consider `CCc1cc(C(=O)OC)c(NC(=S)Nc2ccc(OC)cc2[N+](=O)[O-])s1`, for which the inhibition is 22.2% (inactive).

For the molecule `C[C@@H]1CN([C@@H](C)CO)C(=O)Cc2cc(NC(=O)C3CCCCC3)ccc2O[C@@H]1CN(C)Cc1ccncc1`, the inhibition was 15.8% (inactive).

Consider `Cc1ccc(S(=O)(=O)N(C)C[C@H]2Oc3ccc(NS(=O)(=O)c4ccccc4)cc3CC(=O)N([C@@H](C)CO)C[C@H]2C)cc1`, for which the inhibition was -0.416% (inactive).

Regarding `C[C@H](CO)N1C[C@H](C)[C@@H](CN(C)Cc2ccc3c(c2)OCO3)Oc2c(cccc2N(C)C)C1=O`, the inhibition was 21.9% (inactive).

As for `CC(C)(C)c1ccc(-c2[nH]nc(NC(=O)c3ccccc3Cl)c2Br)cc1`, the inhibition is 123% (active).

As for `C[C@@H]1CN([C@H](C)CO)C(=O)c2cccc(NC(=O)c3nc4ccccc4s3)c2O[C@@H]1CN(C)Cc1ccc(Oc2ccccc2)cc1`, the inhibition was 54.9% (inactive).

Turning to `C[C@H]1CN([C@@H](C)CO)C(=O)c2cccc(NC(=O)C3CCCCC3)c2O[C@H]1CN(C)Cc1ccc(C(F)(F)F)cc1`, the inhibition was 45.9% (inactive).

As to `C[C@@H]1CN([C@H](C)CO)C(=O)c2cccc(NS(=O)(=O)c3ccc(Cl)cc3)c2O[C@@H]1CN(C)Cc1ccc(Oc2ccccc2)cc1`, the inhibition was 49.7% (inactive).

Consider `C[C@H]1CN([C@@H](C)CO)C(=O)Cc2cc(NC(=O)NC3CCCCC3)ccc2O[C@H]1CN(C)S(=O)(=O)c1ccccc1`, for which the inhibition is 0.581% (inactive).

`C[C@@H]1CCCCO[C@@H](CN(C)C)[C@@H](C)CN([C@H](C)CO)C(=O)c2cc(NC(=O)c3ccncc3)ccc2O1`: the inhibition is 17.5% (inactive).

On to `COc1cc(NC(=O)COc2ccc(Br)cc2)ccc1NC(=O)c1ccccc1Cl`, for which the inhibition is 13.7% (inactive).

As for `CCc1cc(C)cc(OCC(O)Cn2cnc3ccccc32)c1` (configuration not stated), the inhibition was 50.9% (inactive).

`Cc1ccc(S(=O)(=O)Nc2ccc3c(c2)CC(=O)N([C@@H](C)CO)C[C@H](C)[C@H](CN(C)Cc2ccc(C(=O)Nc4ccccc4N)cc2)O3)cc1`: the inhibition was 139% (active).

Turning to `CCOc1c(S(=O)(=O)NCc2cccnc2)ccc(Cl)c1Cl`, the inhibition is -5.95% (inactive).
